The structures appear in SMILES notation. Inconclusive results are not listed. Entries that show only a call come without a potency. The source made the active and inactive calls. Unless noted, calls come from the whole dose curve; as a rule, active = well fitted curve in the direction sought with a large enough effect; inconclusive = small, poorly fitted or top-dose-only effect, or another doubt; inactive = no such curve, though single readings can be large; an effect the other way counts as inactive or inconclusive.

Test [1] is described as follows: S16 Schwann cell viability assay (CellTiter-Glo assay) (AID 624031).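 Note: native untransfected S16 rat Schwann cells; nearly all actives have a fitted effect of over 70% in size.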 In short, it runs like this: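 Rat S16 Schwann cells without reporter constructs received compound or DMSO for 24 h at 37 °C under 5% CO2. Cellular ATP was then quantified by CellTiter-Glo luminescence, with vehicle wells defined as 0% activity and cell-free wells as reference.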
Test [2] in a line: S16 Schwann cell PMP22 intronic element firefly luciferase assay (AID 624032). Note: nearly all actives have a fitted effect of over 30% in size. In short, it runs like this:
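Rat S16 Schwann cells stably carrying a PMP22 intronic element-driven Fluc reporter were seeded overnight, then exposed to compounds for 24 h at 37 °C. Luminescence was normalized to PTC124 (positive control) and DMSO (0% activity).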

For test [3], the target named is Luciferin 4-monooxygenase (Photinus pyralis) (UniProt P08659). Kind of test: Biochemical firefly luciferase enzyme assay for NPC (AID 624030).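 Note: purified P. pyralis luciferase at 10 nM with luciferin and ATP substrate; nearly all actives have a fitted effect of over 70% in size.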 In short, it runs like this:
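Counter-screen for direct inhibition of the luciferase enzyme by approved-drug library compounds, run at 10 nM enzyme in 50 mM Tris acetate (final). Luminescence was read within 5 min of enzyme-buffer addition and normalized to PTC124 versus DMSO (0%).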

A short description of test [4]: qHTS assay for small molecule antagonists of retinoid X receptor alpha signaling (AID 588546; active = well fitted inhibition curve with a large enough effect in the signal ratio, with a control signal flat, not every such curve was filed as active; the % refers to the signal ratio;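 note: cells stimulated with 9-cis-retinoic acid as agonist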). To be noted: HEK293T RXRa-UAS-bla, beta-lactamase ratio, antagonist mode; measured here: W530 green channel, cytotoxicity proxy. In short, it runs like this:
(§1)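 Beta-lactamase reporter inhibition, read as CCF4 fluorescence ratio (ex 405, em 460/530 nm) after 2 h at RT. HEK293T UAS-bla cells, 2500/well, were stimulated with 9-cis-RA at 500 or 100 nM final alongside test compound for 18 h at 37 C.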
On the technique in general: qHTS replaces the single test concentration by a dilution series.

The target of test [5] is Retinoic acid receptor RXR-alpha (Homo sapiens) (UniProt P19793). Described as above. To be noted: HEK293T RXRa-UAS-bla, beta-lactamase ratio, antagonist mode. In short, it runs like this: as §1
Retinoic acid receptor RXR-alpha (Homo sapiens), sequence (P19793 whole entry, looked up): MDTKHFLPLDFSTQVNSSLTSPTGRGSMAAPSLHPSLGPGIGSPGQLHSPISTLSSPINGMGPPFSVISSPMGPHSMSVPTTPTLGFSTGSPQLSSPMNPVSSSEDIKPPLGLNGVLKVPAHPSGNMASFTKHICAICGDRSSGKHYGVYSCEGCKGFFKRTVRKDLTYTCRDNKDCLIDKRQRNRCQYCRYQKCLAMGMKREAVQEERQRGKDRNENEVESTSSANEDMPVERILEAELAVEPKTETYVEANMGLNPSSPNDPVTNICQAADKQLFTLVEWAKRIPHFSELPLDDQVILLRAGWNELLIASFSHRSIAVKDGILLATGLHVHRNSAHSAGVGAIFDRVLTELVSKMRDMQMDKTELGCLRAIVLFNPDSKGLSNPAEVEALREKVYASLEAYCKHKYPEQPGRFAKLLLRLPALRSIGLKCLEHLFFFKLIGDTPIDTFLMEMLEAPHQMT
Test [6] addresses Thyroid hormone receptor beta (Homo sapiens) (UniProt P10828). In words: qHTS assay for small molecule antagonists of thyroid hormone receptor beta signaling (AID 588547; active = well fitted inhibition curve with a large enough effect in the signal ratio, with a control signal flat, not every such curve was filed as active; the % refers to the signal ratio;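 note: cells stimulated with 0.4 nM T3 agonist during compound exposure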). To be noted: TR-UAS-bla HEK293, beta-lactamase ratio, antagonist mode, 18 h. An outline of the steps:
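TR-UAS-bla GripTite HEK293 cells in 2% charcoal/dextran FBS medium were preincubated 4 h at 37 C, given compound (0.59 nM to 92 uM) plus 0.4 nM T3 (final) for 18 h, then CCF4 for 2 h at RT; Hill fit gave IC50.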

Test [7] deals with Voltage-gated inwardly rectifying potassium channel KCNH2 (Homo sapiens) (UniProt Q12809). Kind of test: qHTS Assay for Small Molecule Inhibitors of the Human hERG Channel Activity (AID 588834).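 Note: top concentration of the series differs between compounds; lower thallium flux fluorescence means stronger hERG block; nearly all actives have a fitted effect of over 50% in size.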 An outline of the steps:
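Homogeneous FluxOR thallium flux assay using hERG-expressing U2OS cells (BacMam). Compound treatment about 10 minutes preceded stimulation; reduced fluorescence taken as channel block.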

Test [8] is described as follows: Cytotoxicity counterscreen for NFkB agonists and antagonists (AID 624476). Note: potency is the fitted concentration of half-maximal effect. As to conditions: NFkB reporter cell line viability counterscreen. On the technique in general: Counterscreens check selectivity or assay interference.
Test [9] is described as follows: qHTS Assay for Identification of Small Molecule Agonists for NFkB Signaling Pathway. (AID 624478).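 Note: compounds tested together with TNF alpha at its EC50 of 10 pM.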 In short, it runs like this: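 Read-out: 460/530 nm emission at 405 nm excitation after 2 h LiveBLAzer loading; ME-180 NFkB-bla reporter cells exposed 5 h at 37 C to compounds with 10 pM TNF alpha final.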
The nature of test [10]: qHTS Assay for Identification of Small Molecule Antagonists for NFkB Signaling Pathway. (AID 624479; calls by dose curve;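 note: pathway stimulated with TNF alpha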; note: potency is the fitted concentration of half-maximal effect).
Test [11] is described as follows: Cell Proliferation Assay against the TMD8 Cell Line (AID 651645).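 Note: cells exposed to compound for 48 h before reading.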 To be noted: TMD8 DLBCL cell line proliferation/viability; at 46.1 µM (top of the series). In short, it runs like this:
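Cell viability of the ABC DLBCL line TMD8 is measured by CellTiter-Glo luminescence following a 48-hour incubation with compound. Percent activity uses DMSO as 100% and 9.2 uM bortezomib (final) as 0%.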

The nature of test [12]: Cell Proliferation Assay against the HBL1 Cell Line (AID 651646).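 Note: cells exposed to compound for 48 h before reading.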 To be noted: HBL1 DLBCL cells; at 46.1 µM (top of the series). In short, it runs like this: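 After a 48 h incubation of 500 HBL1 cells/well in phenol red-free RPMI plus 5% FBS, relative luciferase units from CellTiter-Glo gave percent activity against DMSO and 9.2 uM bortezomib (final) controls.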
A short description of test [13]: Cell Proliferation Assay against the TMD8 Cell Line (Caspase readout at 8 hrs) (AID 651713). Note: potency is the fitted concentration of half-maximal effect. In short, it runs like this: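 Apoptosis readout: caspase 3/7 luminescence (Caspase-Glo), 15 min RT. Cells: TMD8, 500/well, RPMI + 5% FBS, no phenol red. Exposure 8 h, 37C. % activity vs DMSO = 0, bortezomib 9.2 uM final = 100.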
Test [14] can be described thus: S16 Schwann cell PMP22 intronic element beta-lactamase assay (AID 624044; calls by dose curve; note: nearly all actives have a fitted effect of over 15% in size). In short, it runs like this: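 Beta-lactamase reporter under a PMP22 intronic regulatory element in stable S16 rat Schwann cells; 24 h compound exposure. 460 nm blue signal normalized between DMSO (0%) and potassium clavulanate, with 535 nm FRET tracking viability; curves classed by r2 and response.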

Test [15] concerns the target Glutaminase kidney isoform, mitochondrial (Homo sapiens) (UniProt O94925). Kind of test: qHTS for Inhibitors of Glutaminase (GLS): LOPAC Validation (AID 624146).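 Note: glutamate product detected by oxidase and peroxidase coupled Amplex red fluorescence gain; nearly all actives have a fitted effect of over 60% in size.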 An outline of the steps: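 Human kidney-isoform GLS in 45 mM KH2PO4 pH 8.2, 0.02% Tween-20, with compound, started with 1mM L-Glutamine (added stock). Glutamate oxidase/HRP/Amplex red coupled fluorescence read at start and after 30 min at RT.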

The nature of test [16]: qHTS of Trypanosoma Brucei Inhibitors: LOPAC Validation (AID 624147). In short, it runs like this: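 ADP (130 uM final) triggers the TbPYK reaction after compound addition; incubation is 45 min at room temperature. Kinase-Glo Plus is then added and luminescence imaged. Normalized data are fitted to concentration-effect curves.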
The target of test [17] is Glucagon-like peptide 1 receptor (Homo sapiens) (UniProt P43220). Kind of test: qHTS of GLP-1 Receptor Agonists: LOPAC Validation (AID 624148).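 Note: higher luminescence signal means agonism.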 In short, it runs like this:
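HEK293 cells stably co-expressing a cAMP-responsive luciferase reporter and a hypersensitive GLP-1R were plated 12 h at 37 °C and exposed to compounds for 4-6 hr at 37 °C, 5% CO2. Luminescence was read 12 min after adding detection reagent.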

A short description of test [18]: qHTS of Nrf2 Activators: LOPAC Validation (AID 624149). An outline of the steps: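 AREc32_Fluc cells, 1000/well, OPTI-MEM + 5% FBS, o/n 37 deg C 5% CO2; compound pin-transfer, 24 hr 37 deg C; Steady-Glo 30 min RT, luminescence read.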
A short description of test [19]: HTS Assay for Allosteric Antagonists of the Human D2 Dopamine Receptor: Hit Validation in HTRF (AID 624455). In short, it runs like this: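 HTRF read-out; cells stably expressing D1 receptor; hits scored for inhibition of D1-mediated response. Primary screen: calcium flux, force-coupled inducible Hek293 Trex D2 line, antagonism vs EC80 dopamine.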

Luciferin 4-monooxygenase (Photinus pyralis), sequence (P08659 whole entry, looked up): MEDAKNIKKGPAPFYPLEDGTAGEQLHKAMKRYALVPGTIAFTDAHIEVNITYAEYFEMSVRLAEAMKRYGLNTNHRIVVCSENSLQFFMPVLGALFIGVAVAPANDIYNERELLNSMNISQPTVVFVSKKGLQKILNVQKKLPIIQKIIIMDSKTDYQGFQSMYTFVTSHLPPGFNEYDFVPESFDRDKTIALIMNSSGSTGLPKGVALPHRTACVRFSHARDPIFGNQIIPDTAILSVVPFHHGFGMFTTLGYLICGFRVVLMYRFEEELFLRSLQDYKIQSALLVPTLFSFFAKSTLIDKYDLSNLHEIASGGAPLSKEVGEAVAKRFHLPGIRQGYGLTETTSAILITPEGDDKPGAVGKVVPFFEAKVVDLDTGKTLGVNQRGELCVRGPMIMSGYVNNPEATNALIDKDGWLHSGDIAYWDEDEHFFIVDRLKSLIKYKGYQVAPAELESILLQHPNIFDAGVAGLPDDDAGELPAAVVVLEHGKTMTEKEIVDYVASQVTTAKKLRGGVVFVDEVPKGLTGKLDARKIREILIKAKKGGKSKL
Voltage-gated inwardly rectifying potassium channel KCNH2 (Homo sapiens), sequence (Q12809 whole entry, looked up): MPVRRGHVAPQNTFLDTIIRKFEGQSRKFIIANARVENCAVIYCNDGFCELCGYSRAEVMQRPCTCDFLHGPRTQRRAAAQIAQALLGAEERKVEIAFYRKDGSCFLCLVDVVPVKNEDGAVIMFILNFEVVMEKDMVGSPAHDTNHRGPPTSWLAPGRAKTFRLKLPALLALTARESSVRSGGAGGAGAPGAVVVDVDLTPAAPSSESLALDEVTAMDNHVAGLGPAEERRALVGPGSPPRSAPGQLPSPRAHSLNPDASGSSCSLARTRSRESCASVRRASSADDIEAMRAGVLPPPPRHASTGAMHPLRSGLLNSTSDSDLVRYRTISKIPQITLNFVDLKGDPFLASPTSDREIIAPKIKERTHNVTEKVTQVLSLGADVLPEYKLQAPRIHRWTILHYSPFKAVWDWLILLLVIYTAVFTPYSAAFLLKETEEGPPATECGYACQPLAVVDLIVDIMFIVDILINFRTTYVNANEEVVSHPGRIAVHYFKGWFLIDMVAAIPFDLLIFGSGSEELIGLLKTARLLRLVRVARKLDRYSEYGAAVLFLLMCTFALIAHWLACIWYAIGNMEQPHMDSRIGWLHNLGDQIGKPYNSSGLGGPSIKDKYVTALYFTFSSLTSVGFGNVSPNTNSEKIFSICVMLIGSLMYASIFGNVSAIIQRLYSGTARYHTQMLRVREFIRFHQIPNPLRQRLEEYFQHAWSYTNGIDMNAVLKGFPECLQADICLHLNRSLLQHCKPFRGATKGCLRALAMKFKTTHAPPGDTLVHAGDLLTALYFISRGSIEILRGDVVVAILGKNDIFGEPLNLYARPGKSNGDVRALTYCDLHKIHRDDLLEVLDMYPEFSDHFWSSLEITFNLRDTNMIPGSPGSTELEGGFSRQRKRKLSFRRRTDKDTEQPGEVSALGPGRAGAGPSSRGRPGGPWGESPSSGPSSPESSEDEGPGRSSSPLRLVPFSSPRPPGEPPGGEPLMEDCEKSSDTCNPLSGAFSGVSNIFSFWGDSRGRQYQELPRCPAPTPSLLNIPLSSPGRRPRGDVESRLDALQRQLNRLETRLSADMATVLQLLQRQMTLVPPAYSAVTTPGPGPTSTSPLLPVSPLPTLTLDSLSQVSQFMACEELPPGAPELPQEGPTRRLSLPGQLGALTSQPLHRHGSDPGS
Thyroid hormone receptor beta (Homo sapiens), sequence (P10828 whole entry, looked up): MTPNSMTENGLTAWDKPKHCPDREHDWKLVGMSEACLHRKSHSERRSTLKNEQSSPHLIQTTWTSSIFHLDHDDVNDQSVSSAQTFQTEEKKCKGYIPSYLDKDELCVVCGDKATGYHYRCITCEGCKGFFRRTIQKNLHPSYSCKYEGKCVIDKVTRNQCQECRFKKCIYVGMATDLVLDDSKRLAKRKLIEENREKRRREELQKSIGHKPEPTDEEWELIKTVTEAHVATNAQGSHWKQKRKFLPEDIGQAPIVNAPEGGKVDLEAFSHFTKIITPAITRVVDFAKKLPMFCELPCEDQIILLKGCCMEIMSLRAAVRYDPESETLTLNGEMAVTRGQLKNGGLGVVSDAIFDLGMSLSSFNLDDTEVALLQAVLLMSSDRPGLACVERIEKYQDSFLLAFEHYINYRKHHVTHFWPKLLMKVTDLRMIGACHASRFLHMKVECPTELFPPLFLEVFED
Glucagon-like peptide 1 receptor (Homo sapiens), sequence (P43220 whole entry, looked up): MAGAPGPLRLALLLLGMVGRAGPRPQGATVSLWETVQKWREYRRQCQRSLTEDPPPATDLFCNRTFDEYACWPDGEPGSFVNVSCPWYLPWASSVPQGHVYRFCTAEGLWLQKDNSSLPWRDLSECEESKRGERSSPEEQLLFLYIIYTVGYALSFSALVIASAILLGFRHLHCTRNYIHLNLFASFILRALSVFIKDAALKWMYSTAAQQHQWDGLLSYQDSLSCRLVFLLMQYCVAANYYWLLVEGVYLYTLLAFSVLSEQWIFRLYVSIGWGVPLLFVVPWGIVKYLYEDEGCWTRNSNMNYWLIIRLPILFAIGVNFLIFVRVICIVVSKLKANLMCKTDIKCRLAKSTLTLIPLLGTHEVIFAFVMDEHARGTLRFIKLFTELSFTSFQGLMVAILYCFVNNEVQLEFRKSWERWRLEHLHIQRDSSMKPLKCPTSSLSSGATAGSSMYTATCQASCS
Glutaminase kidney isoform, mitochondrial (Homo sapiens), sequence (O94925 whole entry, looked up, canonical isoform): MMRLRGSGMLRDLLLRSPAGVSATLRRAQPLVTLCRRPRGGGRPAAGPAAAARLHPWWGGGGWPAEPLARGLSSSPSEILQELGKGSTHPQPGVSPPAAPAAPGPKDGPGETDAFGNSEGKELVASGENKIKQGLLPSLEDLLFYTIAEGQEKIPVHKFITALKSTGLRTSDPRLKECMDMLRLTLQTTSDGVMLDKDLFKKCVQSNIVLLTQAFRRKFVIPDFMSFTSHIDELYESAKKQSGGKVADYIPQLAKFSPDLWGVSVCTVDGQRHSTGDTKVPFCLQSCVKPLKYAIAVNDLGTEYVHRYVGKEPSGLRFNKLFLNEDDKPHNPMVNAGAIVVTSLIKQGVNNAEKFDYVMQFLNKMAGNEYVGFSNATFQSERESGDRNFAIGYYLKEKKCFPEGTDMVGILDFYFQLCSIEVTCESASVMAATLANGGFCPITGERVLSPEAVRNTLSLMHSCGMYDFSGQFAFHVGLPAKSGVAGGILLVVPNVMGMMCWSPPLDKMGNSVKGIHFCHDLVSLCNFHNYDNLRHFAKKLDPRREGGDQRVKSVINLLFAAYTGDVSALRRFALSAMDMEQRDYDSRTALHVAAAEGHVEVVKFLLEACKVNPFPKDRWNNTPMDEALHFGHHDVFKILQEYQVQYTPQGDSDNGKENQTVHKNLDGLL

Take `COc1cccc2c1C(=O)c1c(O)c3c(c(O)c1C2=O)C[C@@](O)(C(=O)CO)C[C@@H]3O[C@H]1C[C@H](N)[C@H](OC2CCCCO2)[C@H](C)O1` (stereo partly drawn): the result in test [1] was inactive. The Potency entry in [2] is “inactive”.
Take `COC1=C(OC)C(=O)C(CC=C(C)CCC=C(C)CCC=C(C)CCC=C(C)CCC=C(C)CCC=C(C)CCC=C(C)CCC=C(C)CCC=C(C)CCC=C(C)C)=C(C)C1=O`: in test [3], the molecule was classed as inactive.
On the same count and under the same terms, the value for `C#CCC(Cc1cnc2nc(N)nc(N)c2n1)c1ccc(C(=O)N[C@@H](CCC(=O)O)C(=O)O)cc1` (stereo partly drawn) was “inactive”.
For the molecule `Cc1cc(O)c2c(c1)C(=O)c1cccc(O)c1C2=O`, the results for the max response in test [4] and in test [5] were -3.99% and 11.5% (inactive), respectively. Moreover, the activity change % (negative = inhibition) in test [6] was 3.18% (inactive). The result in [7] was inactive.
In the case of `COc1cc2c(cc1OC)[C@@H]1C(=O)c3ccc4c(c3O[C@@H]1CO2)C=CC(C)(C)O4`, the Potency in test [8] is 26.4 µM (active). Also, the result in test [9] was inactive. In addition, the Potency result in test [10] and in test [13] was “inactive” each time. Moreover, the viability (% of control) in test [11] turned out to be 2.43%. Also, the viability, percent of control in test [12] is 18.7%.
With `N=c1ccn2c(n1)O[C@H]1[C@@H](O)[C@@H](CO)O[C@H]12`, in test [7], the call was inactive.
Consider `CCCCCCCCCCCCCCCC(=O)OC[C@@H](NC(=O)C(Cl)Cl)[C@H](O)c1ccc([N+](=O)[O-])cc1`, for which the result in [3] was inactive.
Regarding `COc1ccc2c(c1OC)C(=O)OC2[C@H]1c2c(cc3c(c2OC)OCO3)CCN1C` (stereo partly drawn), the call in test [3] and in test [1] was inactive. Besides, the Potency entry in test [2] and in [14] was “inactive” each time.
Regarding `CN[C@H](CC(C)C)C(=O)N[C@H]1C(=O)N[C@@H](CC(N)=O)C(=O)N[C@@H]2C(=O)N[C@H]3C(=O)N[C@H](C(=O)N[C@H](C(=O)O)c4cc(O)cc(O)c4-c4cc3ccc4O)[C@H](O)c3ccc(c(Cl)c3)Oc3cc2cc(c3O[C@@H]2O[C@H](CO)[C@@H](O)[C@H](O)[C@@H]2O[C@H]2C[C@](C)(N)[C@H](O)[C@H](C)O2)Oc2ccc(cc2Cl)[C@H]1O`, the result in test [15], in [16], in test [17], in [18] and in test [19] was inactive.
Turning to `CCCCCCCN(CC)CCCC(O)c1ccc(NS(C)(=O)=O)cc1` (stereo not drawn), in [3], the molecule was classed as inactive.
Same read-out and setting: the value for `Nc1ccn(C[C@@H](CO)OCP(=O)(O)O)c(=O)n1` was “inactive”.
Regarding `N#Cc1ccc(COC[C@H]2O[C@@H](n3c(NCc4ccc(Cl)c(Cl)c4)nc4c(N)ncnc43)[C@@H](O)[C@@H]2O)cc1`, in [9], the molecule was classed as inactive. For the same molecule, in test [11], the viability (% of control) was 1.09%. Also, the viability, percent of control in test [12] was determined as 17.4%. Moreover, the Potency in test [13] was 29.6 µM (active).
`Nc1ccn(C2CO[C@H](CO)O2)c(=O)n1` (stereo partly drawn): in test [3], the outcome was inactive.
Same read-out and setting: the value for `CCC(C(=O)O)C1CCC(C)C(C(C)C(O)C(C)C(=O)C(CC)C2OC3(C=CC(O)[C@@]4(CC[C@](C)(C5CC[C@@](O)(CC)C(C)O5)O4)O3)C(C)CC2C)O1` (stereo partly drawn) was “inactive”.
On to `COc1cc(C)c(Sc2cnc(NC(=O)c3ccc(CNC(C)C(C)(C)C)cc3)s2)cc1C(=O)N1CCN(C(C)=O)CC1` (stereo not drawn), for which the result in [9] was inactive. Besides, in test [10], the Potency was 26.6 µM (active). For the same molecule, the viability (% of control) in test [11] turned out to be 18.7%. Besides, the viability, percent of control in test [12] was found to be 12.9%.
As for `N[C@H]1CN(c2c(F)cc3c(=O)c(C(=O)O)cn(C4C[C@@H]4F)c3c2Cl)CC12CC2` (stereo partly drawn), in test [3], the result was inactive.

(Values after PubChem BioAssay (NCATS).)
